Test [1] can be described thus: small molecules captured by biotinylated probe aFSTL3 – biochemical, small-molecule microarray, fluorescence 635/667, stem cell growth factor project, primary screen (AID 1064).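 Note: measures binding of the biotinylated anti-FSTL3 antibody to printed compounds.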 The conditions noted are these: higher = more signal.
Test [2] is described as follows: binders from COS7 lysate, DM2A8 probe, primary screen, torsin A project, cell lysate, small-molecule microarray, fluorescence 635/667 (AID 1065). The conditions noted are these: higher = more signal, COS7 lysate expressing mutant human TOR1A.
Test [3] can be described thus: small molecules captured by biotinylated probe aFGF2 – biochemical, small-molecule microarray, fluorescence 635/667, stem cell growth factor project, primary screen (AID 1067).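 Note: measures binding of biotinylated aFGF2 protein to printed compounds on slides; z-score merges feature fluorescence and signal-to-noise across triplicate slides.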 Particulars: higher = more signal.
A short description of test [4]: small molecules captured by biotinylated probe aFGF10 – biochemical, small-molecule microarray, fluorescence 635/667, stem cell growth factor project, primary screen (AID 1071).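 Note: score merges 667 nm spot intensity and signal to noise from triplicate slides.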 Particulars: higher = more signal.
Test [5] addresses Neurogenic locus notch homolog protein 2 (Homo sapiens) (UniProt Q04721). In words: small molecules binding Notch2 protein – biochemical, small-molecule microarray, 635 nm fluorescence, stem cell growth factors, primary screen (AID 1073). The conditions noted are these: higher = more signal.
For test [6], the target named is Pro-neuregulin-1, membrane-bound isoform (Homo sapiens) (UniProt Q02297). The experiment in a line: small molecules binding neuregulin-1 protein – biochemical, small-molecule microarray, fluorescence 635/667, psychiatric disease protein project, primary screen (AID 1075).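 Note: score combines 667 nm spot fluorescence with signal to noise.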 Particulars: NRG1 binding, 635 nm fluorescence, higher = more signal.
For test [7], the system named is Neuregulin-1 EGF-like domain. The experiment in a line: small molecules binding NRG1 EGF domain – biochemical, small-molecule microarray, 635 nm fluorescence, primary screen (AID 1081).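 Note: binding of the protein to compounds printed on small-molecule microarray slides.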 Particulars: higher = more signal.
The nature of test [8]: FRG1 expression reporter modulators in myotubes – cell-based, C2C12 myotubes, firefly/Renilla luciferase, luminescence, FRG1 inhibition for FSHD, primary screen (AID 1084). Particulars: FRG1 promoter luciferase, higher = more signal, called active from +8 up or from −8 down.
The nature of test [9]: small molecules captured by biotinylated probe aFST – biochemical, small-molecule microarray, fluorescence 635/667, stem cell growth factor project, primary screen (AID 1086).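 Note: score merges 667 nm fluorescence with signal-to-noise of each printed compound spot.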 The conditions noted are these: higher = more signal.
Test [10] is described as follows: binders of probe aHhip on microarray, primary screen, stem cell growth factor project, biochemical, small-molecule microarray, fluorescence 635/667 (AID 1087).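 Note: score merges spot fluorescence at 667nm with spot signal to noise ratio.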 Particulars: higher = more signal.

Active and inactive are the calls of the source.

Pro-neuregulin-1, membrane-bound isoform (Homo sapiens), sequence (Q02297 whole entry, looked up, the tested form may be a part, canonical isoform): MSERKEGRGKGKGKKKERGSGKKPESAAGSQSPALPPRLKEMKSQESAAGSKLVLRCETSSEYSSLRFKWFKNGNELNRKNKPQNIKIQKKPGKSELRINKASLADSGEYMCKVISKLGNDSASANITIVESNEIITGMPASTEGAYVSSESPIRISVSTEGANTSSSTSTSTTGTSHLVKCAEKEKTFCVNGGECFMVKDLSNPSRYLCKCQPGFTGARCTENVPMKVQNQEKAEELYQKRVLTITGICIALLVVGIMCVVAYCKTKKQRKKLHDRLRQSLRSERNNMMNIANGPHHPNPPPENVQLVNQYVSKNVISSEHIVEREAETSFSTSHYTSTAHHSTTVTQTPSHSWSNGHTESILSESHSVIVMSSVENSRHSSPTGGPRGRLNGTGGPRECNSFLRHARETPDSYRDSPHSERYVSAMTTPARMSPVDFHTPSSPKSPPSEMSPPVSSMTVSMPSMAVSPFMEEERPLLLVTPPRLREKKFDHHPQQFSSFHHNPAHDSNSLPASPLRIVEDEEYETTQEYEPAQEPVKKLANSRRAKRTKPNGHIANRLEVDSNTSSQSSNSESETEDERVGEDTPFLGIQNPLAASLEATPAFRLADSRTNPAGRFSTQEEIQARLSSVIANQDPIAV
Neurogenic locus notch homolog protein 2 (Homo sapiens), sequence (Q04721 whole entry, looked up, canonical isoform): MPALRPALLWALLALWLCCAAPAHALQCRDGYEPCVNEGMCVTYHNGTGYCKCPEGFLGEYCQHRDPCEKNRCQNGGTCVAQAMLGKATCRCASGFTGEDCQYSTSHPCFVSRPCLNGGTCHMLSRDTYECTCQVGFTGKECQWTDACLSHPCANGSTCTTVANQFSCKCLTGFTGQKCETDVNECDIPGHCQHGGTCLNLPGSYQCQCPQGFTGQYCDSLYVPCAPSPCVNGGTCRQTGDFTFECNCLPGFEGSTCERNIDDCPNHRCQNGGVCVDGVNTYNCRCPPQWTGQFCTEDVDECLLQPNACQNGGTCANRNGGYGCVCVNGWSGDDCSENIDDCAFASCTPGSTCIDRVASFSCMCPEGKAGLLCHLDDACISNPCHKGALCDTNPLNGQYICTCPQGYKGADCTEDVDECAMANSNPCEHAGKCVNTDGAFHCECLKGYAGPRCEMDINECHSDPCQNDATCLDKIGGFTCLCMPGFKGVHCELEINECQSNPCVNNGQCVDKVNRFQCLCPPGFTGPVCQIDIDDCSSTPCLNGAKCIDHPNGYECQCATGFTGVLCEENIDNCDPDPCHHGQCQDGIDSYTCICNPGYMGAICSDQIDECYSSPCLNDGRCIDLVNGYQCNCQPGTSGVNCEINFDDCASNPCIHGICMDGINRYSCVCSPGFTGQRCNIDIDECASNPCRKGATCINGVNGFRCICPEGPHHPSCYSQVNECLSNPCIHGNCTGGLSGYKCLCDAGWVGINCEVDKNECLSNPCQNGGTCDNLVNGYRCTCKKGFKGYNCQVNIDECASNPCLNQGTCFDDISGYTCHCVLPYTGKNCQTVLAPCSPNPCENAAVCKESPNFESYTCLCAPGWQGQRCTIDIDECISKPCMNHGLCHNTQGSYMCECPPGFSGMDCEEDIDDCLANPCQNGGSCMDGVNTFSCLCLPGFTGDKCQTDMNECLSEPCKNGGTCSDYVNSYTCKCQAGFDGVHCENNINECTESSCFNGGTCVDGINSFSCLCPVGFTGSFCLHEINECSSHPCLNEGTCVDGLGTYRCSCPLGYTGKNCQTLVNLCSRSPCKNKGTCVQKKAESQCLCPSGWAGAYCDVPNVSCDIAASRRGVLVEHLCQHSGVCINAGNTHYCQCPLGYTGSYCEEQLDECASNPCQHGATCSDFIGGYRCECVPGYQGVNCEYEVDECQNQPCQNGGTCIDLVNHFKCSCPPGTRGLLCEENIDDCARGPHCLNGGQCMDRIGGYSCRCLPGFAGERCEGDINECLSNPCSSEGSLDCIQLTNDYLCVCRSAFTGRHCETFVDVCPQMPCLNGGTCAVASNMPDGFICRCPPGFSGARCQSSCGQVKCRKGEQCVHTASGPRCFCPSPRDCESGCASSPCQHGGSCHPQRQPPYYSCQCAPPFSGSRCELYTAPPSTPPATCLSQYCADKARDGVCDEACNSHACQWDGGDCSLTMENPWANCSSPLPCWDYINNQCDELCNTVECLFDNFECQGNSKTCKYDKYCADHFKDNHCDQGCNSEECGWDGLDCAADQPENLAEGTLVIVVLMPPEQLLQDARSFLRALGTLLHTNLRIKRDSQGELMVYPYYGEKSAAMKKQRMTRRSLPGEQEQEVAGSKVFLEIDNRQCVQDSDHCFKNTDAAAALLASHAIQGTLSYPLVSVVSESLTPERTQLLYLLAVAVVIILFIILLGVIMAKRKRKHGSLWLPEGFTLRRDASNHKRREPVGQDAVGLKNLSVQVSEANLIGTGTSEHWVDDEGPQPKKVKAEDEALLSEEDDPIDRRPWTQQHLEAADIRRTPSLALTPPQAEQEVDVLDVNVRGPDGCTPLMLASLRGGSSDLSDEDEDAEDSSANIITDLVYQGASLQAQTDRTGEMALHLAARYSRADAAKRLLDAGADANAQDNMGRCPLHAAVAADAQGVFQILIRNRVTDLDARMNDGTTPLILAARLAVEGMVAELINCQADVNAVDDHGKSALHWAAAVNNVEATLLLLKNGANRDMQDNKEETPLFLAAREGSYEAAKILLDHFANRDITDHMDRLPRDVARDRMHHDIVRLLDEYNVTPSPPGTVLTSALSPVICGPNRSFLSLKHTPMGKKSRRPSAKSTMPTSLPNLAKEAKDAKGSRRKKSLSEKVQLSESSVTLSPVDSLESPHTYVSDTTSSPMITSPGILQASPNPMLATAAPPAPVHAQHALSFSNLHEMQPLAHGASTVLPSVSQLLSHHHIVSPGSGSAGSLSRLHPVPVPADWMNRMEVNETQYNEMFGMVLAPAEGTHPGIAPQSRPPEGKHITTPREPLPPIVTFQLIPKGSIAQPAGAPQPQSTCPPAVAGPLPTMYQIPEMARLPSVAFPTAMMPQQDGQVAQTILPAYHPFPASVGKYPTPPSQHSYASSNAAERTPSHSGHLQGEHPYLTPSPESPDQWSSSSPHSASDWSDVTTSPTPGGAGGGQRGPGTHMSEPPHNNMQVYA

In the case of `CO[C@H]1O[C@H](CO)[C@@H](OC(=O)Nc2ccccc2-c2ccccc2)[C@H](OC(=O)Nc2ccc3c(c2)OCO3)[C@@H]1OC(=O)Nc1ccc2c(c1)OCO2`, the composite z-score came out at 0.0632 in [1]; 0.291 in [2]; 0.0826 in [3]; 0.733 in [4]; 1.44 in test [5]; 1.62 in test [6]. Also, the composite z-score in test [7] was 1.4; in [9], 1.2; in [10], 0.141. Besides, the z-score in [8] was 5.64 (inactive).

Take `O=C(CS)NCCCCCCNC(=O)[C@H]1C[C@H]2C(=O)N[C@@H](Cc3ccccc3)C(=O)N2[C@H]1c1cccc(OCCO)c1`: the composite z-score was -0.165 in [1]; 0.605 in [2]; 0.0465 in test [3]; 1.16 in [4]; 1.56 in test [5]; 1.36 in [6]. Moreover, the composite z-score is 1.41 in test [7], 0.928 in [9] and -0.145 in test [10]. In addition, in test [8], the z-score is 0.328 (inactive).

In the case of `CCOC(=O)C[C@H]1[C@H](OC(=O)c2ccc(C(=O)c3ccccc3)cc2)[C@@H](NC(=O)c2ccc3ccccc3c2)c2cc(OCCCO)ccc2N1C(=O)c1ccccc1`, the composite z-score in test [1] is -0.476; in test [2], 0.443; in test [3] it was -0.0943; in test [4] it was 0.757; in test [5], 1.48; in [6] it was 1.01. The composite z-score in test [7] was 1.07; in test [9], 0.355; in [10], -0.0672. The z-score in test [8] was 0.0732 (inactive).

On to `Cc1ccc(S[C@]2(C(=O)NC(C)C)CC(=O)N(Cc3ccccc3C(F)(F)F)[C@@H]2c2ccc(CO)cc2I)cc1`, for which the composite z-score in [1] is 1.01; in [2], -0.685; in test [3], -0.0924; in [4], -0.545; in test [5], -1.67; in [6] it was 1.91. Further, the figures for the composite z-score in test [7], in [9] and in [10] were 1.17, -0.415 and -0.274, respectively. Further, the z-score in test [8] was -0.62 (inactive).

As for `COC(=O)[C@@]1(Cc2ccccc2)[C@H]2c3cc(C(=O)N4CCCC4)n(Cc4cc(F)cc5c4OCOC5)c3C[C@H]2CN1C(=O)c1ccccc1`, the composite z-score in test [1] was 0.752; in test [2] it was -0.234; in test [3], 0.356; in test [4], 0.762; in test [5], 1.73; in test [6], 1.1. The composite z-score was 1.22 in test [7], 0.929 in test [9] and -0.0905 in [10]. The z-score in test [8] was -0.223 (inactive).

With `CN(C)CCCNC(=O)[C@@]1(c2ccc([N+](=O)[O-])cc2)CC(=O)N(CC23CC4CC(CC(C4)C2)C3)[C@@H]1c1ccc(CO)cc1`, the composite z-score in test [1] came to 1.47; in test [2] it was 1.15; in [3], 0.301; in [4], 0.143; in test [5], 0.904; in [6], 1.38. The figures for the composite z-score in [7], in [9] and in [10] were 1.35, 1.92 and 0.635, respectively. The z-score in test [8] is -2.36 (inactive).

As for `CN(C)CCCNC(=O)[C@@H]1c2ccccc2C(=O)N(Cc2ccc(OC(F)(F)F)cc2)[C@H]1c1ccc(CO)cc1`, the composite z-score in test [1] was -0.212; in test [2], -0.103; in test [3] it was -0.113; in test [4], -0.133; in test [5], -0.0854; in [6], 1.22. Further, the composite z-score amounted to 1.15 in [7], 0.18 in [9] and 0.287 in test [10]. Moreover, the z-score in [8] was -1.22 (inactive).

Consider `COCCOC(=O)N1C(=O)[C@@]2(c3ccccc31)[C@H](c1ccc(OCCO)cc1)N1[C@H](c3ccccc3)[C@H](c3ccccc3)OC(=O)[C@H]1[C@@H]2C(=O)Nc1nc2ccccc2s1`, for which the composite z-score in test [1] is -0.436; in [2], -0.504; in [3], -0.0848; in [4], 0.26; in test [5] it was 0.829; in test [6], 1.07. Also, the composite z-score in [7] was 1.25; in test [9] it was 0.439; in test [10] it was 0.154. Further, the z-score in test [8] is -0.567 (inactive).

On to `C[C@]1(C(=O)NC2CC2)c2ccccc2C(=O)N(Cc2ccc(OC(F)(F)F)cc2)[C@H]1c1ccc(CO)cc1`, for which the composite z-score in test [1] was 0.652; in [2], 0.179; in [3], -0.0642; in test [4], -0.366; in test [5], -1.02; in [6], -0.47. The results for the composite z-score in test [7], in [9] and in [10] were 0.745, 0.0221 and -0.111, respectively. For the same compound, in test [8], the z-score is -1.68 (inactive).

For the compound `COc1cc(CO)cc(I)c1O[C@H]1C=C(C(=O)NCCO)C[C@@H](N(Cc2ccc(F)cc2)C(=O)C2CCCO2)[C@@H]1O` (stereo not given in full), the composite z-score was -0.625 in test [1]; 0.114 in test [2]; -0.057 in test [3]; 0.122 in test [4]; 0.159 in [5]; -0.0002 in test [6]. The composite z-score is 0.547 in test [7], 0.0494 in test [9] and 0.142 in test [10]. The z-score in test [8] was -0.851 (inactive).

On to `C=CCC(OC(C)=O)[C@@H]1[C@@H](N(Cc2cc3ccccc3o2)C(=O)c2ccc(C)cc2)c2cc(OCCCO)ccc2N1C(=O)Cc1ccc2ccccc2c1` (stereo not given in full), for which the composite z-score is 0.222 in [1]; -0.603 in test [2]; 0.0755 in test [3]; 0.113 in [4]; -0.242 in [5]; -0.0075 in [6]. Also, the composite z-score in test [7] is -0.345; in test [9] it was 0.292; in [10], 0.107. Moreover, the z-score in test [8] is -0.286 (inactive).

With `O=C1O[C@@H](c2ccccc2)[C@@H](c2ccccc2)N2[C@@H](c3ccccc3OCCO)[C@]3(C(=O)Nc4ccc(C#CC5=CCCCC5)cc43)[C@@H](C(=O)NC[C@H](O)c3ccccc3)[C@H]12`, the composite z-score in test [1] is -0.595; in [2], 2.06; in test [3] it was 0.0296; in [4] it was 0.648; in test [5] it was 0.948; in test [6], 1.42. Besides, the composite z-score in test [7] was 1.01; in test [9], 0.517; in test [10], -0.0391. In test [8], the z-score was -0.279 (inactive).

As for `CN(C)CCCNC(=O)[C@@H]1c2ccccc2C(=O)N(CC23CC4CC(CC(C4)C2)C3)[C@H]1c1ccc(CO)cc1`, the composite z-score in [1] was -0.782; in [2], 1.13; in test [3] it was 0.0878; in test [4], 0.837; in test [5], 1.28; in [6], 1.15. Further, the composite z-score was 1.39 in [7], 0.445 in test [9] and -0.128 in test [10]. Also, the z-score in [8] was -1.92 (inactive).

The values above are taken from PubChem BioAssay.
